Results as given in PubChem BioAssay AID430 (Sanford-Burnham Center for Chemical Genomics, 2006).
In all, about 63,000 compounds went through this assay and about 1,100 (1.7%) were called active. No stated cut-off is given here; in the data, active means cytotoxicity above about 50%; inactive means the rest. What follows is part of a selection rich in actives, with near analogues and random picks from the rest. Results with a measured potency or affinity are listed apart.

Test: cytotoxicity in HPDE-C7 cells, cell-based, fluorescence, HTS (AID 430);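 further: cells exposed to compound for 48 hours before viability readout; 0% = vehicle and 100% = reference cytotoxic drug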
Conditions: HPDE-C7 pancreatic duct cells viability, at 10 µM, active compounds read high
With `COc1ccc2[nH]c(=O)c(CN(C3CCCCC3)C(c3nnnn3Cc3ccco3)C(C)C)cc2c1` (configuration not stated) the cytotoxicity was 21.5% (inactive). In the case of `Cc1c(C(=O)NCCc2ccccc2)oc2ccc(S(=O)(=O)N3CCOCC3)cc12`, the cytotoxicity was -7.6% (inactive). For `CCOC(=O)c1ccccc1NC(=O)CN1CCC(n2nnc3cc(F)ccc32)CC1`, the cytotoxicity was 13.5% (inactive). With `Cn1c(=O)c2c(nc(SCCN3CCOCC3)n2Cc2ccc(F)cc2)n(C)c1=O` the cytotoxicity was 3.9% (inactive). With `CC(C)OC(=O)CC(=O)CSc1nc2c(cc1C#N)CCC2` the cytotoxicity was 49.9% (inactive). With `CCn1c2ccccc2c2cc(C3C(C#N)=C(N)OC4=C3C(=O)CC(C)(C)C4)ccc21` (configuration not stated) the cytotoxicity was -26.8% (inactive). With `CCc1cccc(Nc2cc(C)nc3ncnn23)c1` the cytotoxicity was -0.8% (inactive). With `O=C1C(Cl)=C(NCCCN2CCOCC2)C(=O)N1CCc1ccccc1` the cytotoxicity was 1.4% (inactive). With `CCOc1ccc(C2=Nn3c(nnc3-c3ccccc3OC)SC2)cc1` the cytotoxicity was 63.4% (active). For `COc1ccc(C(=O)N2CCc3cc(OC)c(OC)cc3C2)cc1OC`, the cytotoxicity was 5.8% (inactive). With `COc1cccc(-c2nc(NCC3CCCO3)c3ccccc3n2)c1O` (configuration not stated) the cytotoxicity was 52.2% (active). For `CCOC(=O)CSC1=NC(=O)CS1`, the cytotoxicity was -7% (inactive). In the case of `COC(=O)/C=C/S(=O)(=O)c1ccc(NC(C)=O)cc1`, the cytotoxicity was 102% (active). In the case of `COc1ccc2c(c1)c1ncnc(N3CCN(Cc4ccc5c(c4)OCO5)CC3)c1n2C`, the cytotoxicity was 54.9% (active). In the case of `COc1cccc(-c2nc(CS(=O)CC(=O)NC3CC3)c(C)o2)c1` (configuration not stated), the cytotoxicity was -3% (inactive). In the case of `Cc1cc(=O)[nH]c(/N=C(\N)Nc2cccc3ccccc23)n1`, the cytotoxicity was 0.5% (inactive). For `COC(=O)c1ccccc1NC(=O)CSc1nnc(CNS(=O)(=O)c2ccc(C)cc2)n1C`, the cytotoxicity was -12.6% (inactive). For `CCOC(=O)c1ccc2nc(NC(=O)C(C)C)sc2c1`, the cytotoxicity was -3.3% (inactive). With `CSCSC1=C(C#N)C(c2ccccc2Cl)C(C(C)=O)=C(C)N1` (configuration not stated) the cytotoxicity was 21.5% (inactive). In the case of `COCCCNC(=O)c1c(N)n(/N=C/c2cccnc2)c2nc3ccccc3nc12`, the cytotoxicity was 33.1% (inactive). For `O=C(O)CSc1cccc2cccnc12`, the cytotoxicity was -7.9% (inactive). For `COc1ccc(C(=O)Oc2c(CN3CCOCC3)cc(Cl)c3cccnc23)cc1OC`, the cytotoxicity was 7.4% (inactive). For `CCOC(=O)N1CCN(c2c(NCc3cccs3)c(=O)c2=O)CC1`, the cytotoxicity was 46.8% (inactive). For `O=C(NCc1ccco1)c1cc(-c2ccc(Cl)cc2)on1`, the cytotoxicity was 5.9% (inactive). In the case of `COc1cc(-c2nnc3sc(-c4ccncc4)nn23)cc(OC)c1OC`, the cytotoxicity was -12.2% (inactive). For `Cc1ccc(-c2cn3cccnc3n2)cc1NC(=O)c1c(-c2ccccc2Cl)noc1C`, the cytotoxicity was 40.2% (inactive). In the case of `COc1ccc(C(C#N)Nc2ccccc2OC)cc1` (configuration not stated), the cytotoxicity was -4.6% (inactive). For `Cc1sc2nc3n(c(=O)c2c1C)CCCS3`, the cytotoxicity was 3.5% (inactive). For `CCOC(=O)CC(=O)Nc1nc2ccccc2s1`, the cytotoxicity was 1.7% (inactive). In the case of `CC(=O)N1CCN(Cc2cc(=O)n3cc(Cl)c(C)c(Cl)c3n2)CC1`, the cytotoxicity was -7.9% (inactive). For `CCCCS(=O)(=O)NC1=NCN(CCO)CN1`, the cytotoxicity was -7.4% (inactive). With `Cc1nn(C)cc1C1C2=C(CC(C)(C)CC2=O)OC2=C1C(=O)CC(C)(C)C2` the cytotoxicity was -12.3% (inactive). In the case of `Nc1c(S(=O)(=O)c2cccc(Cl)c2)c2nc3ccccc3nc2n1CCN1CCOCC1`, the cytotoxicity was -2% (inactive). With `Cc1ccc2c(c1)N(C(=O)CSc1nncn1C)C(C)(C)c1ssc(=S)c1-2` the cytotoxicity was 14.3% (inactive). With `COC(=O)C1=C(C)NC(C)=C(C(=O)OC)C1c1ccc(OC(=O)c2ccco2)cc1` the cytotoxicity was -0.4% (inactive). With `CCOc1ccc2nc(C(C)O)[nH]c2c1` (configuration not stated) the cytotoxicity was -5.7% (inactive). For `Cc1cc(C(=O)Nc2sc3c(c2C#N)CCC3)no1`, the cytotoxicity was 53.5% (active). For `Cc1nn(-c2ccccc2C(=O)O)c(=O)c2ccccc12`, the cytotoxicity was 0.5% (inactive). For `CS(=O)(=O)N1CCC(C(=O)N2CCC(Cc3ccccc3)CC2)CC1`, the cytotoxicity was 1.2% (inactive). With `O=C(NCc1ccco1)C(c1cccs1)N(Cc1ccccc1)C(=O)Cn1nnc2ccccc21` (configuration not stated) the cytotoxicity was 3.4% (inactive). In the case of `CCCc1cc(C(=O)Cc2ccc(F)cc2)c(O)cc1O`, the cytotoxicity was 78.8% (active). With `CCCc1[nH]nc2c1C(c1ccc(OC)cc1OC)C(C#N)=C(N)O2` (configuration not stated) the cytotoxicity was -5% (inactive). For `OC1CCCN(Cc2cccc3ccccc23)C1` (configuration not stated), the cytotoxicity was 4.1% (inactive). With `CCN(CC)c1ccc2c(C)c(-c3ccc(N)cc3)c(=O)oc2c1` the cytotoxicity was 11% (inactive). For `CCn1ncc(C2=NOC(C(=O)NCCc3ccccc3)C2)c1C` (configuration not stated), the cytotoxicity was -13.2% (inactive). With `COCCNC(=O)c1c(N)n(CCCn2ccnc2)c2nc3ccccc3nc12` the cytotoxicity was 7% (inactive). With `C=CCn1c(N)cc(=O)nc1SCC(=O)Nc1ccccc1` the cytotoxicity was -16% (inactive). For `CCOc1cc(C2NC(=O)NC(C)=C2C(=O)OC(C)CC)cc(Br)c1O` (configuration not stated), the cytotoxicity was 3.2% (inactive). For `CC(NC(=O)c1cc2c(=O)n(C)c3ccccc3c2n1C)c1ccc2c(c1)OCCO2` (configuration not stated), the cytotoxicity was 38.8% (inactive). With `CCOC(=O)c1sc2nc(NC(=O)C3CCCCC3)sc2c1C` the cytotoxicity was 66.7% (active). For `Cc1ccc(C2C(C#N)=C(N)Oc3nc(-c4ccccc4)[nH]c32)o1` (configuration not stated), the cytotoxicity was -2.4% (inactive). For `O=C(NCCCN1CCOCC1)c1c(F)cccc1F`, the cytotoxicity was 18.7% (inactive). For `CC(C)COc1cccc(C(=O)Nc2ccc(S(=O)(=O)N3CCOCC3)cc2)c1`, the cytotoxicity was 16.1% (inactive). With `CC(=O)O[C@H]1C(=O)[C@]2(C)[C@H]([C@H](OC(=O)c3ccccc3)[C@]3(O)C[C@H](OC(=O)[C@H](O)[C@@H](NC(=O)c4ccccc4)c4ccccc4)C(C)=C1C3(C)C)[C@]1(OC(C)=O)CO[C@@H]1C[C@@H]2O` the cytotoxicity was 72% (active). In the case of `CCOCCCNC(=O)C(c1ccc(OC)cc1)N(Cc1ccc2c(c1)OCO2)C(=O)CNC(C)=O` (configuration not stated), the cytotoxicity was -6.5% (inactive). With `Cc1nc(N2CCC(C(N)=O)CC2)c2nnn(Cc3ccccc3)c2n1` the cytotoxicity was 4.3% (inactive). For `Cc1ccc(S(=O)(=O)Nc2ccc(S(=O)(=O)N3CCCC3)cc2)cc1`, the cytotoxicity was 8.3% (inactive). With `Cc1ccc2[nH]c(=O)c(CN(CCc3ccccc3)C(=O)N3CCOCC3)cc2c1` the cytotoxicity was 5.9% (inactive). With `COCCNC(=O)CSc1nc2cc(OC)c(OC)cc2c(=O)n1Cc1ccco1` the cytotoxicity was -1.3% (inactive). In the case of `O=S(=O)(c1cccc(-c2nnc(SCc3ccc(Cl)cc3)o2)c1)N1CCCCC1`, the cytotoxicity was -2.9% (inactive). For `O=C(c1cc2sccc2n1Cc1ccccc1)N1CCc2ccccc21`, the cytotoxicity was 9.3% (inactive). In the case of `CCCC(=O)N1CCN(c2ccc(C(=O)c3ccc(OC)c(Br)c3)cc2F)CC1`, the cytotoxicity was 58.1% (active). In the case of `CCOCCN1CCN(c2c(C)c(C)nc3cc(-c4cc(OC)cc(OC)c4)nn23)CC1`, the cytotoxicity was 21.4% (inactive). For `CC1(C)C2CC=C(/C=N/n3cnnc3)C1C2` (configuration not stated), the cytotoxicity was -4.1% (inactive). In the case of `CCOc1ccc(C2N(c3ccc(OC)cc3)C(=O)C3CCCN32)cc1OC` (configuration not stated), the cytotoxicity was 2.1% (inactive). For `COC(=O)C1(C)Nc2ccccc2C(=O)N1c1ccccc1C` (configuration not stated), the cytotoxicity was 2.8% (inactive). In the case of `CCOC(=O)CC12CN3CN(C1)CC(CC(=O)OCC)(C3)C2=O`, the cytotoxicity was -0.6% (inactive). In the case of `CC(=O)Oc1cccc2c1C(=O)c1c(OC(C)=O)cc(C(=O)O)cc1C2=O`, the cytotoxicity was 25.5% (inactive). With `COC(=O)c1c(N)sc(C(C)=O)c1C` the cytotoxicity was -7.8% (inactive). In the case of `O=C(c1cc(F)c(F)cc1Cl)N1CCCCC1`, the cytotoxicity was -3% (inactive). For `O=C(Nc1ncccc1Cl)c1cccc(F)c1`, the cytotoxicity was 62.6% (active). For `COc1ccc(OC)c(Nc2cc(-c3ccccc3)nc(N)n2)c1`, the cytotoxicity was 68.5% (active). For `CC1=CC(C)(C)N2C(=O)C3(C(C#N)=C(N)Oc4cc(C)oc(=O)c43)c3cccc1c32` (configuration not stated), the cytotoxicity was 1.3% (inactive). In the case of `CCCn1cc(S(=O)(=O)CC(=O)Nc2ccc(OCC)cc2)c2ccccc21`, the cytotoxicity was -9.9% (inactive). With `COc1ccccc1NC(=O)c1ccc(Cl)c(S(=O)(=O)N2CCOCC2)c1` the cytotoxicity was -10.1% (inactive). For `CC1=C(C)C(=O)NC(Nc2nc(C)c3cc(C)cc(C)c3n2)N1` (configuration not stated), the cytotoxicity was 86.5% (active). With `O=C(NCc1cccnc1)C1CC(c2ccc(F)cc2)=NO1` (configuration not stated) the cytotoxicity was -10.8% (inactive). In the case of `Cc1cccc(N2CCN(C(=O)c3cn(C)c(=O)c4c3c3ccccc3n4C)CC2)c1C`, the cytotoxicity was 53.7% (active). For `Cc1cc(C(=O)NCCCN2CCN(C3CCCCC3)CC2)n(-c2ccccc2)n1`, the cytotoxicity was 1.4% (inactive). In the case of `O=C(COc1cccc(NC(=O)c2ccco2)c1)c1ccc(F)cc1`, the cytotoxicity was -13.8% (inactive). With `COc1cc(OC)cc(C(=O)Nc2ccccc2N2CCOCC2)c1` the cytotoxicity was -3.9% (inactive). With `COc1cccc(C(=O)Nc2nnc(-c3ccc(Cl)cc3)o2)c1` the cytotoxicity was 85.7% (active). For `CCCCn1nc(NC(=O)c2cccs2)c2cc3cc(OC)ccc3nc21`, the cytotoxicity was 28.9% (inactive). For `CCCCNC(=O)NCC(=O)Nc1ccc(F)c(F)c1`, the cytotoxicity was -4% (inactive). With `Cc1ccc(N2C(=O)CC(N(O)C3CC(=O)N(c4ccc(C)cc4)C3=O)C2=O)cc1` (configuration not stated) the cytotoxicity was 14.1% (inactive). With `CCCn1c(=O)c(C(=O)Nc2nnc(C)s2)c(O)c2ccccc21` the cytotoxicity was 75.2% (active). For `Cc1ccc(Cl)cc1N1CCN(Cc2nc3c(c(=O)[nH]c(=O)n3C)n2Cc2ccccc2F)CC1`, the cytotoxicity was 112% (active). In the case of `Cc1cccc2cc(CN(Cc3ccc(F)cc3)C(=O)N(C)C)c3nnnn3c12`, the cytotoxicity was 5.9% (inactive). In the case of `CCCCN(CC)S(=O)(=O)c1ccc(C(=O)Nc2nnc(COC)o2)cc1`, the cytotoxicity was 17.5% (inactive). With `CCCc1cc(C(=O)Nc2sc(C(C)=O)c(C)c2C(=O)OCC)no1` the cytotoxicity was -5.5% (inactive). For `CCCCOc1ccccc1NC(=O)CC1Nc2ccccc2NC1=O` (configuration not stated), the cytotoxicity was -9.1% (inactive). With `CCCOc1ccc2nc(NC(=O)OC)[nH]c2c1` the cytotoxicity was 61.4% (active). For `Cc1nn(-c2ccccc2)c(C)c1C(=O)OC/C(O)=C(\C#N)c1nc2ccccc2[nH]1`, the cytotoxicity was 7.4% (inactive). For `Nc1ccccc1-c1nnc(SCc2ccccc2F)[nH]c1=O`, the cytotoxicity was 3.6% (inactive). For `COc1ccc2[nH]c(=O)c(CN(Cc3ccco3)C(=O)c3ccccc3)cc2c1`, the cytotoxicity was -8.8% (inactive). In the case of `c1ccc(CCN2CN(CCCN3CCOCC3)c3nc4ccccc4n3C2)cc1`, the cytotoxicity was -23.9% (inactive). With `Cc1ccc2[nH]c3c(N4CCCCCC4)ncnc3c2c1` the cytotoxicity was 23.7% (inactive). In the case of `O=C(c1cccc(Cl)c1)N1CCN(c2ccccn2)CC1`, the cytotoxicity was -14.9% (inactive). For `CCOC(=O)c1c(C)noc1CP(=O)(c1ccccc1)c1ccccc1`, the cytotoxicity was 4.8% (inactive). With `O=C(Nc1cccc(C(F)(F)F)c1)c1cccnc1N1CCN(CCO)CC1` the cytotoxicity was -10.8% (inactive). With `CC1CCN(S(=O)(=O)c2ccc3[nH]c(=O)c(=O)[nH]c3c2)CC1` the cytotoxicity was -9% (inactive). For `COc1ccc(C(=O)N2CCN(c3ccc(C)cc3C)CC2)cc1OC`, the cytotoxicity was -9.6% (inactive).
